Test results from the supplement of paper PMC3334620.
The full ranking holds about 33,000 sequences; the median of “E-score (-0.5 to 0.5)” is about -0.012, and the highest 2% start at about 0.29. The sample holds the highest values, similar sequences and a random draw of the others, so the mix is not that of the screen.

target: T1, Ybr033w (UniProt P38073); test: PBM E-score (8-mer binding enrichment) (E-score (-0.5 to 0.5)); higher = stronger / more preferred TF binding; conditions: protein concentration: 200 nM; construct: GST-full length
T1 sequence: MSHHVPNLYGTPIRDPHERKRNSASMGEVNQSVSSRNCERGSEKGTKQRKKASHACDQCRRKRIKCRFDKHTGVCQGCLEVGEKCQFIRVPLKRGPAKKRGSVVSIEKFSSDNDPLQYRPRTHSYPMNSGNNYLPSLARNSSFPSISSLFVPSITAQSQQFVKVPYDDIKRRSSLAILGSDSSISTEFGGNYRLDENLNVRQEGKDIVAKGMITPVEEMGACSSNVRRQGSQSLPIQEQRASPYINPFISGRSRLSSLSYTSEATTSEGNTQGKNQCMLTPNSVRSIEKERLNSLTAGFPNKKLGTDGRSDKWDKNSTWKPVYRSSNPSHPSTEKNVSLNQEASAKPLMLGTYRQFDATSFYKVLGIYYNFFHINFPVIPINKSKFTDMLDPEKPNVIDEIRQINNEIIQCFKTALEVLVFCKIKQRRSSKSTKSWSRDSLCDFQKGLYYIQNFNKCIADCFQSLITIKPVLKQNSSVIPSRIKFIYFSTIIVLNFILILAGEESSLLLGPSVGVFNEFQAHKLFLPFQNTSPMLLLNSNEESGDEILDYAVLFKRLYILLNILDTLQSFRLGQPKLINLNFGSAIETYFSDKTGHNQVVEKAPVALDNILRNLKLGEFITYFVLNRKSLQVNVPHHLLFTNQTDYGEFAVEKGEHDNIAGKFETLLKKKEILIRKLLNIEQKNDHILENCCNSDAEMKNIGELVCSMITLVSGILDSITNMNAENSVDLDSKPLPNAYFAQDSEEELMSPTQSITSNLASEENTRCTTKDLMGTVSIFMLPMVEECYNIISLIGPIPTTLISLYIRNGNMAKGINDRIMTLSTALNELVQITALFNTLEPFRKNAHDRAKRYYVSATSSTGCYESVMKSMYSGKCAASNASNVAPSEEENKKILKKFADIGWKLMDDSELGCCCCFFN
Method in brief: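 Universal all-10-mer Agilent arrays, fresh or stripped once, were converted to double-stranded form by primer extension. GST-tagged yeast transcription factors from PURExpress in vitro transcription/translation, full-length or DNA-binding domain only, were applied at about 100-200 nM and detected with fluorescent anti-GST. After masliner normalisation, the Universal PBM Analysis Suite scored each ungapped eight-base word together with its reverse complement by E-score.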

Point of comparison: CTGGTCCA, “PBM E-score” value -0.17. Against it:
- TAACCAAA — higher, 0.186
- CGGAGGGA — higher, -0.057
- CGTCTTCC — lower, -0.215
- ATTACTCC — higher, 0.23
- CTTACTTA — higher, 0.0259
- ATTACTCA — higher, 0.296
- ATTACTGA — higher, 0.169
- ATTACTTA — higher, 0.35
- ATTACTCG — higher, 0.132
- CACCAGTC — lower, -0.196
- CAAAGTTA — higher, 0.279
- AAAAGTTC — higher, 0.373
- AAAAGTTG — higher, 0.133
- TAAAGTTA — higher, 0.358
- GAAAGTTC — higher, -0.0203
- AAAAGTAA — higher, 0.314
- AAAAGTTT — higher, 0.266
- ACAAGTTA — higher, 0.185
- AAAAGTAT — higher, 0.13
- CAAAGTAA — higher, 0.186
- GAAAGTTA — higher, 0.218
- AAAAGTTA — higher, 0.288
- ACGGTGGC — higher, -0.095
- CGGCCATA — the same, -0.17
- CTATCCAG — higher, 0.062
- AGTGGTTC — higher, 0.00899
- TGAGCCCA — higher, -0.0977
- GTTCTGCA — lower, -0.173
- AGAACTAG — higher, -0.084
- CTCTGCGC — higher, -0.118
- TAGACGCA — higher, -0.0494
- CCGCTTGA — higher, -0.162
- GCCTTTCC — lower, -0.254
- GAAATACA — higher, 0.14
- GAAATATC — higher, 0.231
- TAAATATA — higher, 0.353
- CAAATATA — higher, 0.281
- GAAATATA — higher, 0.327
- TAAATACA — higher, 0.229
- GGCCAATA — higher, -0.0498
- AAAGCTCT — lower, -0.262
- CAATGCTA — higher, 0.115
- CTCCATGA — higher, 0.0454
- TAGACAGA — higher, 0.157
- GATCAATC — higher, 0.184
- AATCAATT — higher, 0.247
- GATCAATA — higher, 0.329
- CATCAAAA — higher, 0.108
- TATCAATA — higher, 0.257
- GATCAAAA — higher, 0.296
- AATCAATC — higher, 0.0849
- AATCAAAA — higher, 0.225
- AATCAATA — higher, 0.334
- AGGGTAAG — higher, 0.0154
- CCTAGGAC — higher, -0.087
- AAAGCAAT — higher, 0.16
- ACCCCCTG — lower, -0.454
- CTGGAACA — higher, 0.31
- CTGGAATC — higher, -0.00413
- CTGGAAGA — higher, 0.189
- ATGGAACA — higher, 0.182
- GTGGAATA — higher, 0.262
- CTGGAACC — lower, -0.209
- CTGGAATA — higher, 0.355
- ATGGAATC — higher, 0.198
- ATGGAATA — higher, 0.316
- ATGTGGAA — higher, 0.235
- CCGGGTGC — lower, -0.181
- CCCTTTGC — higher, -0.134
- GGCCTAAC — higher, -0.013
- CACAGAGC — higher, -0.121
- ATACGTAT — higher, 0.207
- TGGATCCA — higher, -0.0233
- AGGATCAA — higher, 0.317
- AGGATCAC — higher, -0.0786
- TGGATCAA — higher, 0.377
- GGGATCAA — higher, 0.242
- AGGATCAG — higher, -0.166
- AAGAGTAT — higher, 0.00192
- AATAACCC — higher, 0.203
- GCACTTCC — higher, -0.149
- GAGAAAAA — higher, 0.155
- GAAAAAAA — higher, 0.37
- AAAAAAAG — higher, 0.273
- AAAAAAAC — higher, 0.24
- GAAAAAAC — higher, 0.265
- AAAAAAAA — higher, 0.353
- AGATCTTC — higher, 0.137
- AAGGATTG — higher, 0.126
- ACTCAACA — higher, 0.146
- CTTCTCCA — lower, -0.214
- ACCCAGGG — lower, -0.287
- ACTCGAAG — lower, -0.242
- GTTCCTAA — higher, 0.125
- GATATAGC — higher, 0.156
- ATATGAGC — higher, -0.0174
- AATTTACG — higher, 0.232
- AATTTACC — higher, 0.103
- ATTTTACA — higher, 0.0461
- CTTTTACC — higher, 0.101
- ATTTTACC — higher, 0.362
- ATTTTACG — higher, 0.328
- CCATTAGA — higher, -0.14
- CTGATAGC — higher, -0.0429
- TGTTCTAA — higher, 0.181
- TAGATCTA — higher, 0.19
- ATTCACAG — higher, 0.0908
- ATTCACAA — higher, 0.294
- GTTCACAA — higher, 0.18
- ATGAGGGG — lower, -0.206
- CAAAATAC — higher, 0.217
- ACAAATAT — higher, 0.287
- AAAAAAAT — higher, 0.248
- AAAAATAT — higher, 0.349
- ACAAATAG — higher, 0.167
- CAAAATAG — higher, 0.0554
- AAAAATAG — higher, 0.296
- AAAAATAC — higher, 0.304
- GAAAATAC — higher, 0.252
- ACTTTTAA — higher, 0.125
- ACTTTTAC — higher, 0.327
- ACTTTTAG — higher, 0.0501
- CATTTTAA — higher, 0.16
- CATTTTAC — higher, 0.298
- CATTTTAG — higher, 0.234
- AGAACCGC — higher, 0.096
- AGCGATTG — higher, -0.0938
- CAAATAAC — higher, 0.214
- GAAGAACA — higher, 0.353
- GCAAAACA — higher, 0.0364
- GAAAACCC — higher, -0.0428
- GGAAAACA — higher, 0.17
- CCAAAACA — higher, -0.026
- GAAAAACA — higher, 0.295
- GAAAAACC — higher, 0.386
- TCAAAACA — higher, 0.298
- GGAAAACC — higher, -0.11
- CAAGAACA — higher, 0.0281
- AAAAAACA — higher, 0.242
- GAAGAACC — higher, 0.248
- CGGAACCA — higher, 0.141
- GAACAATC — higher, 0.323
- GAACAAAC — higher, 0.345
- AAACAATC — higher, 0.234
- CAACAATC — higher, 0.256
- CAACAAAC — higher, 0.161
- AAACAAAC — higher, 0.229
- AAACAATA — higher, 0.196
- TAACAATA — higher, 0.273
- GAACAATA — higher, 0.412
- TAGCAATA — higher, 0.16
- AATCAGCT — higher, 0.185
- AGCTGCCG — higher, -0.115
- CGTTAAAA — higher, -0.0301
- TGTTAAAA — higher, 0.226
- AGTTAATC — higher, 0.368
- CGTTAATC — higher, 0.248
- AGTTAATG — higher, 0.216
- CGTTAATA — higher, 0.166
- AGTTAATA — higher, 0.336
- GGTTAATA — higher, 0.209
- AGTTAAAA — higher, 0.298
- TATTTGGA — higher, 0.082
- TCCAGACA — higher, -0.127
- GAGCGCAA — higher, -0.0711
- AACATACA — higher, 0.179
- CACTCTTA — higher, 0.0582
- GAAGATGC — higher, -0.106
- AATAATGT — higher, 0.183
- TATAATAA — higher, 0.318
- AACAATAA — higher, 0.258
- GATAATAA — higher, 0.194
- AATAATAC — higher, 0.245
- TGTAATAA — higher, 0.297
- CGTAATAA — higher, 0.154
- CATAATAA — higher, 0.131
- AATAATAT — higher, 0.388
- AACAATAC — higher, 0.157
- GGTAATAA — higher, 0.228
- AACAATAT — higher, 0.375
- AAGTTTAA — higher, 0.139
- AAAAGAAA — higher, 0.179
- ACGGACGT — higher, -0.144
- AAAGAGCC — higher, -0.112
- CAGGCTGC — higher, -0.118
- ACTAATAA — higher, 0.276
- AGTAATAT — higher, 0.336
- CCTAATAA — higher, -0.0059
- AATAATAG — higher, 0.202
- AGTAATAG — higher, 0.218
- AATAATAA — higher, 0.399
- AGTAATAC — higher, 0.222
- TCTAATAA — higher, 0.291
- CCGGGCGA — lower, -0.226
- ACCTACAG — higher, 0.0954
- TCACGCCA — higher, -0.081
- AAATTAAC — higher, 0.251
- GAATTAAA — higher, 0.149
- GCATTAAA — higher, 0.147
- TAATTAAA — higher, 0.276
- ACATTAAA — higher, 0.225
- AAATTAAT — higher, 0.314
- AAATTAAA — higher, 0.339
- TCATTAAA — higher, 0.319
- AAATTAAG — higher, 0.144
- AGGTAGGC — higher, -0.147
- AATCTGGG — higher, 0.00147
- CGCGAGTC — higher, -0.0881
- GCATACTA — higher, 0.0596
- ATAGTTCC — higher, 0.25
- AGCTGCCA — higher, -0.135
- AACAGATA — higher, 0.096
- TACAGATA — higher, 0.291
- GACAGATA — higher, 0.0702
- GGCTGTAA — higher, -0.0501
- ATTGAATC — higher, 0.0535
- ATTGAAAT — higher, 0.296
- CTTGAAAA — higher, 0.207
- ATTGAAAG — higher, 0.111
- ATTGAAAA — higher, 0.289
- ATTGAAAC — higher, 0.164
- ATTGAGTC — higher, -0.0117
- AATGAAAT — higher, 0.282
- ATTGAATA — higher, 0.305
- GTTGAGTA — higher, 0.127
- ATTGAGTA — higher, 0.29
- CTTGAATA — higher, 0.155
